# Data taken from PubChem BioAssay (NCI).
# This is part of a sample that, as a whole, favours compounds with a hit. Of some 83,000 tested, about 20% had one in any assay.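 Percent growth is the endpoint: 0 to 100 indicates growth inhibition (40 means 60% inhibition), 0 means no net growth, and negative values indicate cell death.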 Unmarked numbers belong to inactive results. The source made the active and inactive calls.
# System: EKVX NSCLC
# Test: NCI-60 one-dose screen, 48 h (100 = growth as untreated, 0 = no growth, -100 = all killed)
# Settings: 10 µM unless noted
# Experimental: Growth inhibition of the EKVX human Non-Small Cell Lung tumor cell line is measured as a screen for anti-cancer activity. Cells are grown in 96 well plates and exposed to the test compound for 48 hours. Compounds are tested at a single concentration, which is 10^-5 M for most compounds. The reported endpoint is percent growth (GI% or GIPRCNT), where numbers from 0 - 100% represent growth inhibition, and numbers from -100% - 0 represent cell death. For example, a value of 40 represents 60% growth inhibition. A value of 0 means no net growth occurred over the course of the experiment. A value of -40 indicates 40% of cells at the beginning of the experiment died by the end of the experiment. A value of -100 means all cells are dead at the end of the experiment.
# NCI-60 Human Tumor Cell Lines Screen was performed using the standard one-dose NCI protocol, which is described in more detail at https://dtp.cancer.gov/discovery_development/nci-60/default.htm.
# Compounds with GIPRCNT values below 10 were considered active. Activity score was based on GIPRCNT using the following formula: […]
# Score is 0 for GIPRCNT values of 100 or above, 50 for GIPRCNT values of 0, and 100 for GIPRCNT values of -100.
row,SMILES,growth
1,Nc1nc(Nc2ccccc2SSc2ccccc2Nc2nc(N)nc(-c3cccc(Br)c3)n2)nc(-c2cccc(Br)c2)n1,42.8%
2,N=c1c2cc(-c3ccccc3)oc2ncn1/N=C/c1ccc(Cl)cc1,84.7%
3,C[C@@H](Nc1c(C#N)cnc2ccc(-c3cnc(Cl)c(NS(C)(=O)=O)c3)cc12)c1ccccc1,-9.44% (active)
4,O=C1C(c2ccccc2)=C(N2CCc3ccccc32)OC1(Cl)Cl,76.3%
5,COc1ccc2c(c1)Oc1nc(N)c(C#N)c(N)c1C2Sc1ccc(C)cc1 (stereo not given),19.3%
6,COc1ccc(S(=O)(=O)NCCCNc2nccc(-c3[nH]c(-c4ccccc4)nc3-c3ccc(Cl)c(O)c3)n2)cc1,113%
7,CCN(CC)c1ccc(NC2=C(Cl)C(=O)c3nc(C)ccc3C2=O)cc1,-5.94% (active)
8,C#CCOc1ccc(/C=N\Nc2nc(-c3ccc(C)cc3)cs2)cc1OC,65.3%
9,C=C(C=O)[C@@H]1CC[C@]2(COC(C)=O)CC[C@]3(C)C(CC[C@@H]4[C@@]5(C)CC[C@H](OC(C)=O)C(C)(C)[C@@H]5CC[C@]43C)[C@@H]12 (stereo not given in full),12.9%
10,C=CCOc1cccc(/C=C2\SC(=S)N(C3CC(=O)N(c4ccc(Br)cc4)C3=O)C2=O)c1 (stereo not given),105%
11,O=C(CSc1nc2ccccc2c(=O)n1-c1ccccc1)Nc1ccc(-c2nc3ccc([N+](=O)[O-])cc3[nH]2)cc1,93.5%
12,Nn1c(N/N=C/c2nc3ccccc3s2)n[nH]c1=S,64.9%
13,O=c1c2ccccc2nc(COc2ccccc2)n1NS(=O)(=O)c1ccc(Cl)cc1,74.8%
14,CNC(=O)c1cc(N2CCc3cc(NC(=O)Nc4ccc(Cl)c(C(F)(F)F)c4)ccc32)ccn1,55.1%
15,N#Cc1cnc2ccc(-c3cnc(N)nc3)cc2c1N1CCc2cc(F)c(Cl)cc21,-7.03% (active)
16,C[C@H](CCC(=O)NCc1ccc(C(=O)Nc2ccccc2N)cc1)[C@H]1CC[C@H]2[C@@H]3[C@@H](O)C[C@@H]4C[C@H](O)CC[C@]4(C)[C@H]3CC[C@]12C,69.4%
17,O=C1CC(=O)N2CSCN(C(c3ccccc3)c3nc4ncncc4[nH]3)C2=N1 (stereo not given),94.3%
18,CCOc1ccc(C(=O)Nc2ncc(Cc3ccc(F)cc3)s2)cc1,41.3%
19,Cc1cc(C)c(N2C(=O)CC(Nc3ccc(Cl)cc3Cl)C2=O)c(C)c1 (stereo not given),102%
20,O=C(CCn1cc[n+](CC(=O)c2ccc(-c3ccccc3)cc2)c1)Nc1cccc2cccnc12,81.9%

row,SMILES,growth
1,COC(=O)c1[nH]nc2c1C1(C(=O)c3cccc4cccc1c34)C(C#N)=C(N)O2 (stereo not given),89.9%
2,COc1cc(-c2nn(C(C)(C)C)cc2-c2ccnc(NCCCNS(=O)(=O)c3cccc(F)c3)n2)ccc1Cl,40.6%
3,COc1ccc2[nH]cc(-c3csc4nc(-c5ccccc5)cn34)c2c1,35.8%
4,NC(=O)c1cccc(-n2ccc3cc(NC(=O)Nc4ccc(N5CCOCC5)c(C(F)(F)F)c4)ccc32)n1,11.2%
5,COc1ccc(CCOc2cc3c(cc2OC)CCN(C(=O)NCc2cocn2)C3c2ccc(C)cc2C)cc1 (stereo not given),39.7%
6,O=C(O)c1cn(C2CC2)c2cc(N3CCN(C(=O)CN4C(=O)CSC4=O)CC3)c(F)cc2c1=O,74.4%
7,C#Cc1ccc(C(=O)NCc2ccc(/C=C/C(=O)c3nccn3C)cc2)cc1,36.4%
8,Cc1cccc(/C=C/C(=O)Nc2ncc(Cc3cccc(C)c3)s2)c1,36.8%
9,CCCn1cnc2c(c1=N)C(c1ccc(OC)cc1)c1sc3c(C)cccc3c1O2 (stereo not given),40.9%
10,C=CCn1c(SCC(=O)Nc2ccc(C(=O)/C=C/c3ccc(C)cc3)cc2)nnc1-c1c[nH]c2ccccc12,61.9%
11,CN1CCN(c2ccc(/C=N/Nc3nc4ccccc4c(=O)n3-c3ccccc3)cc2)CC1,100%
12,O=C(Cn1cc(-c2ccccc2)nn1)Nc1nc(-c2ccc(Cl)cc2)cs1,98%
13,NS(=O)(=O)c1ccc(Nc2nc(N/N=C/c3c[nH]c4ccccc34)nc(Nc3ccccc3)n2)cc1,67.4%
14,Cc1ccc(NC(=O)CNc2cc(C(N)=O)cc(F)c2C)c(Cl)c1,47.5%
15,CC(C)(C)n1cc(-c2ccnc(NCCCNS(=O)(=O)c3cccc(F)c3)n2)c(-c2ccc(Cl)c(O)c2)n1,80.5%
16,Cc1ccc2c(c1)Oc1nc(N)c(C#N)c(N)c1C2Sc1ccc(F)cc1 (stereo not given),-98.9% (active)
17,CCc1cccc2c3c(sc12)C(c1ccc(OC)cc1)C(C#N)=C(/N=C/c1ccc(Cl)cc1)O3 (stereo not given),47.6%
18,Cc1ccc(-n2cc(/C=N/NC(=O)c3nc(N)n[nH]3)c(-c3ccc(S(C)(=O)=O)cc3)n2)cc1,92.9%
19,CC(=O)Nc1cccc(Nc2nc(N[C@@H](C)c3ccccc3)c3ccccc3n2)c1,24%
20,CCCn1cnc2c(c1=N)C(c1ccc(OC)cc1)c1sc3c(CC)cccc3c1O2 (stereo not given),46.4%
